# Vaccinia Venus = qHTS for Stage-Specific Inhibitors of Vaccinia Orthopoxvirus: Venus Reporter Primary qHTS. Vaccinia virus Venus reporter expression, fluorescence. Potency, µM (series often up to 36.5 µM), inactives show top-dose activity change, negative = inhibition, actives largely listed as inhibitors. 0.46% of 330,000 active. AID 720580, 2013; calls by dose curve; tested in A549 cells; note: potency is the fitted concentration of half-maximal effect; nearly all actives have a fitted effect of over 30% in size
# HCMV antiviral = qHTS Assay for inhibitors of the human cytomegalovirus (HCMV). HFF cells, HCMV-luciferase reporter, 72 h; hits give low values. activity change, negative = inhibition, % at 57.5 µM. 4.5% of 410,000 active; in the data active = activity change below about -60%; inconclusive = no clear call, values can overlap the other calls; inactive = above about -39%
#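 Screen run at 2 compound doses on HFFs infected with reporter HCMV, MOI 1 PFU/cell. Luciferase activity from cell lysates at 72 h post infection gave inhibition relative to buffer-only and Salinomycin wells.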
# Vaccinia mCherry = qHTS for Stage-Specific Inhibitors of Vaccinia Orthopoxvirus: mCherry Reporter Primary qHTS; AID 720579, 2013; 0.63% of 310,000 active; Vaccinia virus mCherry reporter infection, fluorescence; Potency, µM (doses to about 36.5 µM), inactives show at the highest dose activity change, negative = inhibition, hits mostly inhibitors; calls by dose curve; tested in A549 cells; note: potency is the fitted concentration of half-maximal effect; nearly all actives have a fitted effect of over 35% in size
# FMDV antiviral = High Throughput Screening for Foot and Mouth Disease Virus Antivirals | 1.2% of 410,000 active | FMDV antiviral cell-based qHTS | Potency, µM (top dose mostly 57.9 µM), for the others: at the highest dose activity change, negative = inhibition, most hits filed as inhibitors; calls by dose curve; tested in HEK293T cells; note: read-out not given here; potency is the fitted concentration of half-maximal effect; nearly all actives have a fitted effect of over 45% in size
# HCV inh = qHTS Assay for Inhibitors of Hepatitis C Virus (HCV); Huh7.5.1 HCVcc-Cre infection, luciferase reporter, 44 h; Potency, µM (top dose mostly 41.8 µM), for inactives: at the top dose activity change, negative = inhibition, most hits filed as inhibitors; 3.4% of 340,000 active; AID 651820, 2012; active = well fitted inhibition curve with a large enough effect; inconclusive = small, poorly fitted or top-dose-only effect, or another doubt; inactive = no such curve, though single readings can be large or run the other way; note: potency is the fitted concentration of half-maximal effect
#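 Whole-lifecycle infectious HCVcc-Cre system; cells 1,000/well, compound then virus (~0.5 moi) added 4 h after plating, 44 h culture. Luciferase read 15 sec following 15 min substrate incubation, room temp.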
# Starred values were filed as active, the others as inactive; i = inactive; u = inconclusive; x = no result shown; + = active, no number; ! = repeats disagree; [ ] = another dose, or the depositor's remark. The list is not random: actives were taken first. Their share in the collection is about 7.3%. % is set by controls: 0 for no effect and ±100 for the full control effect.
SMILES,Vaccinia Venus,HCMV antiviral,Vaccinia mCherry,FMDV antiviral,HCV inh
COc1cccc(CNC(=O)CCc2c(C)c3ccc(O)c(C)c3oc2=O)c1,5%[7.34 µM],-30,2%[7.34 µM],-15%,x
COc1ccc(-c2cnc3c(NC=O)cc(-c4cccc(NS(C)(=O)=O)c4)cn23)cc1OC,8.9µM*,125,6.3µM*,-22%,x
Cc1cccc(-n2c(=O)c3ccccc3n(Cc3ccc(F)cc3)c2=O)c1,1%,u,-4%,-14%,x
COc1ccc(CCNc2nc(N3CCCCC3)nc(N3CCCCC3)n2)cc1OC,-7%,-14,x,-6%,22µM*
O=[N+]([O-])c1ccc(/C=N/Nc2nc(N3CCCCC3)nc(N3CCCCC3)n2)cc1,-21%,-38,-30%,3%,u
CCOc1cc(C)cc2oc(=O)c3c(c12)CCCC3,-16%,x,1%,-10%,u
Cc1nn(C)c(C)c1/C=C/C(=O)c1ccc(Cl)cc1Cl,u,-81*,u,u,7.9µM*
COc1cc(C(=O)O/N=C2/C=CC(=O)C(C)=C2C)cc(OC)c1OC,0%,-105*,x,u,-19%
O=[N+]([O-])c1ccc(-c2ccccc2)c([As](=O)(O)O)c1,-2%,-91*,i,-24%,-24%
CC(=O)c1ccc(OC(=O)Oc2ccc(C(C)=O)cc2)cc1,-14%,28,-14%,2%,23%
COc1ccc(-c2nc(CN3CCN(c4cc(C)nc(C)c4)CC3)c(C)o2)c2ccccc12,11µM*,u,u,-8%,u
CCc1cc(SC#N)cc(C)c1N,x,-13,x,-16%,-6%
N[C@@H](Cc1c[nH]c2ccccc12)c1nnc(SCc2ccccc2F)o1,x,0,x,-3%,1%
O=C(COC(=O)c1cc([N+](=O)[O-])ccc1N1CCOCC1)Nc1cccc(F)c1,x,-4,x,40µM*,13µM*
O=C(COc1ccccc1Cl)Nc1ccc(CN2CCOCC2)cc1,x,-12,x,0%,13µM*
Cc1cc(C(=O)Nc2c(C)nn(Cc3ccccc3Cl)c2C)no1,x,-7,x,-2%,5%
Cc1ccc2c(c1)c1c(c(=O)n(-c3ccccc3C)c(=O)n1Cc1cccc(F)c1)n2C,-5%,-5,u,-24%,x
c1ccc(N=Nc2ccccc2)cc1,-12%,x,-13%,13%,x
CCOC(=O)c1c(C)[nH]c(CCC(=O)NCCCN2CCN(c3cc(Cl)ccc3C)CC2)c1C,u,-97*,u,u,x
O=C(c1ccco1)N1CCN(c2nc3ccccc3n3nnnc23)CC1,-10%,-28,x,-25%,-3%
Clc1ccc2c(c1)-c1ccccc1C1=NCCN12,u,-96*,u,u,x
O=C(CCN1CCOCC1)c1ccc(N2CCCCC2)cc1,u,-13,u,3%,u
CC(C)NS(=O)(=O)c1ccc2nc(NC(=O)c3cncc(Br)c3)sc2c1,-10%,-8,-5%,3%,x
Cc1ccc(NC(=O)c2ccc(-n3cncn3)c([N+](=O)[O-])c2)cc1,x,9,x,u,u
N#CC1=C(SCC(N)=O)NC2=C(C(=O)c3ccccc32)C1c1ccc(Cl)cc1 (stereo unspecified),x,-60*,x,-15%,-19%
SMILES,Vaccinia Venus,HCMV antiviral,Vaccinia mCherry,FMDV antiviral,HCV inh
Cc1cc(C)nc(N/N=C/c2cc(C)n(CC(F)(F)F)c2C)n1,x,-75*,x,17%,0%
CN1CCN(c2ccc(-c3cc(NC=O)c4ncc(-c5ccc(F)c(Cl)c5)n4c3)cc2)CC1,-18%,-92*,u,14%,x
CN(c1ccccc1)S(=O)(=O)c1cccc(NC(=O)CCNC(=O)c2ccccc2)c1,x,-4,x,u,-20%
N#Cc1ccc(/C=C2\C=Cc3ccccc32)cc1,-13%,x,20%,x,x
CC(=O)N(CCCc1ccc(C(C)(C)C)cc1)CCCN(C)C,-8%,u,i,x,7.9µM*
Oc1ccc(Cl)c(CN2CCN(c3ncc(Cc4ccccc4)cn3)CC2)c1,-13%,u,i,-19%,x
Cc1ccc(-n2ncc3c(NC4CCCCC4)ncnc32)cc1,-6%,-39,-7%,-50%,x
N=c1sccn1Cc1ccc(Cl)cc1Cl,3%,-9,-13%,-17%,u
CCC1N=C(SC)NC(C)=C1C(=O)c1ccccc1 (stereo unspecified),x,-69*,x,-9%,0%
CC(=O)Nc1ccc(NC(=O)COC(=O)c2cc([N+](=O)[O-])ccc2N2CCOCC2)cc1,-14%,10,0%,-7%,-4%
O=C1NC(=O)N(c2ccc(Cl)cc2)C(=O)/C1=C\c1ccc(Sc2nc3ccccc3[nH]2)o1,402%,-9,105%,-15%,3%
O=C(O)c1cccc(Nc2ncnc3scc(-c4ccccc4)c23)c1,-11%,2,-13%,-13%,x
N[C@@H](Cc1ccccc1)c1nnc(SCc2ccccc2F)o1,u,20,11µM*,0%,-11%
COc1ccc(N=C2C(=Nc3ccc(OC)cc3)N(c3ccc(OC)cc3)C(=S)N2C(=O)c2ccc(OC)cc2)cc1,x,24,x,39%,-17%
O=C(Cn1c(=O)oc2cc(S(=O)(=O)N3CCCC3)ccc21)NCc1ccc(F)cc1,-17%,-70*!,-19%,0%,3%
CC1=Nc2cc(C(=O)NCCc3ccc(Cl)cc3)ccc2Sc2ccc(C)cc21,u,-65*,u,-2%,x
CC(C)C[C@H](NC(=O)c1nc[nH]c1C(=O)NC(c1ccccc1)c1ccccc1)C(=O)OC(C)(C)C,u,-63*,u,-19%,1%
COc1ccc(CN2CCCC(c3nc(C)ncc3-c3ccc(F)cc3)C2)c(OC)c1OC (stereo unspecified),-16%,x,-12%,-10%,x
CC(C)N1C(=O)S/C(=C/c2ccc(Sc3nc4ccccc4[nH]3)o2)C1=O,u,-85*,u,11µM*,10µM*
COc1ccc(CN2CCN(C(c3ccc(F)cc3)c3ccc(F)cc3)CC2)c(OC)c1OC,-20%,18,-9%,-24%,1µM*
Cn1cnnc1Sc1ccc(/C=C/C(=O)c2ccc(O)cc2)cc1[N+](=O)[O-],x,-101*,x,u,-21%
CC1(C)CSC(=NCc2ccccc2)N1,x,-25,x,6%,10µM*
C=C1C(=O)[C@]23C[C@H]1CCC2[C@@]1(C)C(C[C@@H]3O)[C@](C)(C(=O)O)C[C@H](O)[C@@H]1O (stereo partly specified),1%,-14,13%,-11%,x
COC(=O)C1=C(C)N(Cc2ccco2)C(=O)/C1=C\c1ccc([N+](=O)[O-])cc1,10%,-16,-7%,22µM*,4%
CC1CCCN(C(=O)COc2ccc(Nc3ccccc3)cc2)C1 (stereo unspecified),-8%,-32,5%,5%,-5%
